Screening results (PubChem BioAssay)
Hits are enriched below; roughly 12% of the tested compounds scored in any of these assays.
Sfp PPTase inh: Sfp phosphopantetheinyl transferase inhibition. Q9F4F7. Biochemical Sfp PPTase activity, qHTS. Potency, µM, for the others: largest response in the series, negative = inhibition, usual class: inhibitors. actives 3.5% (n = 310,000);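 note: the enzyme is Sfp with the accession as filed and its product quenches rhodamine fluorescence; 0% = enzyme reaction without inhibitor and -100% = no enzyme wells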
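With Hepes-Na pH 7.6 buffer containing 10 mM MgCl2, Sfp (15 nM) modified BHQ-2-YbbR (12.5 uM) using rhodamine-CoA (5 uM). Two reads 30 minutes apart at 525/598 nm yielded each well's rate.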
HP1b chromo inh: inhibitors of HP1-beta chromodomain binding to methylated histone tails; P83916; AlphaScreen HP1-beta / biotin-H3K9me3 peptide binding; Potency, µM (top dose mostly 114 µM), without a hit: top-dose activity change, negative = inhibition, usual class: inhibitors; actives 0.56% (n = 390,000); note: nearly all actives have a fitted effect of over 70% in size
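HP1-beta protein (50 nM final) preincubated 30 min at room temperature with biotinylated H3(1-18)K9me3 peptide (50 nM) in PBS pH 7.4, 0.01% Tween-20, then compound added for 30 min. AlphaScreen streptavidin donor/nickel chelate acceptor beads (10 ug/mL final), 30 min dark, luminescence read.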
L3MBTL1 inh: L3MBTL1 (human) inhibition; actives 0.66% (n = 230,000); Potency, µM (titrated, usually from 57.1 µM), without a hit: at the top dose activity, negative = inhibition, most hits filed as inhibitors; AlphaScreen L3MBTL1–H3K9me1 peptide binding; note: % is set by controls: 0 for no effect and ±100 for the full control effect; nearly all actives have a fitted effect of over 60% in size
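L3MBTL1 (50 nM) pre-complexed 30 min with biotinylated H3(1-15)K9me1 peptide (75 nM), then compounds added for 30 min at room temperature; AlphaScreen streptavidin donor/nickel chelate acceptor beads (10 ug/mL final) read after 30 min dark incubation.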
JMJD2A Tudor inh: JMJD2A Tudor domain (human) inhibition. O75164. AlphaScreen JMJD2A-Tudor / H3K4me3 peptide binding. AID 504339. actives 4.4% (n = 390,000). Potency, µM (top dose mostly 114 µM), inactives show top-dose activity change, negative = inhibition, actives largely listed as inhibitors; note: % is set by controls: 0 for no effect and ±100 for the full control effect; nearly all actives have a fitted effect of over 50% in size
G9a block: blocks human histone lysine methyltransferase G9a; G9a H3K9 monomethylation, AlphaScreen, 2 h; actives 8.8% (n = 350,000); Potency, µM (top dose mostly 102 µM), inactives show at the top dose activity, negative = inhibition, usual class: inhibitors; note: % is set by controls: 0 for no effect and ±100 for the full control effect; nearly all actives have a fitted effect of over 75% in size
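G9a (20 nM) preincubated 15 min RT with compounds, then 500 nM biotinylated H3K9 peptide and 20 uM SAM added; 2 h RT reaction. Monomethyl-H3K9 product detected by AlphaScreen with anti-H3K9me1 antibody, streptavidin donor and anti-rabbit IgG acceptor beads.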
BAZ2B block: inhibitors of human BAZ2B bromodomain | Q9UIF8 | AlphaScreen BAZ2B-H3K14Ac peptide displacement | Potency, µM (highest dose often 114 µM), for the others: at the top dose activity change, negative = inhibition, usual class: inhibitors | actives 4.4% (n = 360,000) | AID 504333; note: % is set by controls: 0 for no effect and ±100 for the full control effect; nearly all actives have a fitted effect of over 60% in size
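AlphaScreen luminescence quantifies BAZ2B engagement of H3K14Ac peptide; the protein and biotinylated peptide are both at 50 nM final, buffer PBS pH 7.4 with 0.01% Tween-20, all steps at room temperature.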
Starred values were filed as active, the others as inactive; ? = inconclusive; . = no result shown; [ ] = dose if it differs, or a comment. Calls come from the whole dose curve; as a rule, active = well fitted curve in the direction sought with a large enough effect; inconclusive = small, poorly fitted or top-dose-only effect, or another doubt; inactive = no such curve, though single readings can be large; an effect the other way counts as inactive or inconclusive. Potency is the fitted concentration of half-maximal effect.

SMILES | Sfp PPTase inh | HP1b chromo inh | L3MBTL1 inh | JMJD2A Tudor inh | G9a block | BAZ2B block
CCCC(=O)NC(=S)NNC(=O)c1ccc([N+](=O)[O-])cc1 | ? | -6% | 9% | 71µM* | 3.2µM* | 9%
COc1ccc(Nc2nc(N)c(C(=O)c3ccc(OC)cc3)s2)cc1 | -25% | 15% | . | ? | ? | -24%
Cc1ccoc1C(=O)NCCNC(=O)c1occc1C | . | 18% | -5% | -18% | -12% | 11%
CN(C(=O)COC(=O)CSc1ccc([N+](=O)[O-])cc1)c1ccccc1 | . | ? | -1% | 79µM* | -25%[59 µM] | -1%
COc1ccccc1/C=c1\sc2nc(-c3ccccc3OC)nn2c1=O | -36% | 17% | -5% | -13% | . | -26%
COc1ccc(C)cc1Nc1cc(C)nc(C)n1 | . | 58% | . | 2% | 5%[59 µM] | -3%
CCC(C)NC(=O)c1ccc2c(c1)S(=O)(=O)c1ccccc1C2=O (centres undefined) | 1% | 22% | . | -13% | 20µM* | -34%
COc1ccc2cc(C(=O)N3CCN(c4ccc(F)cc4)CC3)[nH]c2c1 | 2% | 21% | . | 3% | 50µM* | -9%
Cc1ccc(NC(=O)CNS(=O)(=O)c2cccs2)cc1F | 9% | 24% | 1% | -10% | 79µM* | -36%
CC(C)C1Cc2c(sc3ncnc(NN)c23)CO1 (centres undefined) | -20% | 22% | . | 25µM* | -12%[2.33 µM] | 28µM*
COc1cc([N+](=O)[O-])ccc1NC(=O)/C=C\C(=O)O | 23% | 18% | 4% | -14% | -45% | -33%
COc1ccccc1CCNC(C)CCc1ccc(O)cc1 (centres undefined) | 7% | 44% | . | -7% | ? | -26%
Cn1c(CCc2ccccc2)n[nH]c1=S | -2% | 42% | 3% | 28µM* | ? | 4%
CCCCOc1ccc2c(c1)C(=O)c1cc(O)ccc1-2 | -2% | 45µM* | ? | 28µM* | 32µM* | 35µM*
Cc1ccc(S(=O)(=O)N2Cc3ccccc3CC2C(=O)Nc2ccc3c(c2)OCO3)cc1 (centres undefined) | -6% | ? | . | 79µM* | ? | ?
COC(=O)C(=N/Nc1ccccc1C(=O)OC)/C(C)=N/O | -8% | 13% | . | 3% | 50µM* | -15%
CNc1c(C(=O)O)ccc2c1C(=O)c1ccccc1C2=O | 2% | 45µM* | -15% | -31% | 14µM* | 35µM*
CCN1CCN(S(=O)(=O)c2ccc(Cl)c(C(=O)N(C)C(c3ccccc3)c3ccccc3)c2)CC1 | . | -2% | -6% | -30% | 8.9µM* | -38%
COc1ccc(N2CCN(c3nc4c(C)cccn4c(=O)c3/C=C(\C#N)C(N)=O)CC2)cc1 | -16% | -10% | . | ? | 32µM* | 35µM*
CCOc1ccc(/C=C2\SC(=S)N(CCC(=O)O)C2=O)cc1 | 8% | 10% | 5% | -23% | 4% | -22%
O=[N+]([O-])c1cc(/C=N/O)ccc1SCc1ccccc1 | 13% | 39% | -4% | -16% | 48%[59 µM] | -26%
O=C(Nc1ccccc1)c1cccc(N2C(=O)CCC2=O)c1 | 8% | 40% | 4% | -9% | ? | 10%
CCn1c(SCC(=O)N2CCCCC2C)nnc1-c1ccco1 (centres undefined) | -5% | 19% | . | -13% | 35µM* | 4%
CN1C(=O)C2(c3ccccc31)c1c(oc3ccccc3c1=O)C(=O)N2CCO (centres undefined) | 17% | 33% | 4% | -4% | -2% | -3%
COCCOC(=O)C1=C(C)NC(SCC(=O)NC(C)(C)C)=C(C#N)C1c1ccco1 (centres undefined) | 4% | 27% | -1% | 89µM* | -9%[59 µM] | -4%
SMILES | Sfp PPTase inh | HP1b chromo inh | L3MBTL1 inh | JMJD2A Tudor inh | G9a block | BAZ2B block
Cc1ccc(S(=O)(=O)N(C)C)cc1NC(=O)c1cc(S(=O)(=O)N2CCCCC2)ccc1N1CCOCC1 | . | 14% | 1% | -10% | ? | 9%
Cc1cc2c(s1)c1cnn(Cc3c(F)c(F)cc(F)c3F)c(=O)c1n2C | . | . | . | -13% | . | .
CCc1ccc2oc(-c3ccc(OC)cc3)cc(=Nc3cccc(C(=O)O)c3)c2c1 | ? | -23% | . | 14µM* | ? | -38%
CC(=O)N1CCc2[nH]c3ccc(C)cc3c2C1 | -18% | 1% | -4% | -30% | 25%[2.33 µM] | 56µM*
COCC(C)n1c(C)cc(C(=O)CSc2nc3ccccc3c(=O)[nH]2)c1C (centres undefined) | -24% | 11% | -2% | -19% | -2%[59 µM] | 11%
O=C1/C(=C/c2cccs2)N=C(c2cccs2)N1Nc1ccccc1 | 4% | -17% | . | ? | 50µM* | ?
CC(=O)CC1OC(=O)C(Br)=C1NCc1ccccc1 (centres undefined) | -10% | -22% | -7% | -19% | 35µM* | -2%
COc1ccc(C(=O)C2CCCN(Cc3c[nH]c4ccccc34)C2)c(OC)c1 (centres undefined) | -12% | 15% | -15% | -28% | ? | -23%
CCCc1cc(C(=O)N2CCCC(C(=O)c3ccc(Cl)cc3)C2)n(C)n1 (centres undefined) | 7% | 1% | . | -14% | 5% | -15%
CC(C)(C)C1CCc2nc(NC(=O)c3cccc(Cl)c3)sc2C1 (centres undefined) | . | 43% | . | -22% | -8%[59 µM] | -15%
CC1CC(C)(C)CC2(C1)NC(=S)N(c1ccccc1)N2 (centres undefined) | ? | 40% | . | -21% | 28µM* | -10%
COc1ccc(C(=O)Nc2ccc(S(=O)(=O)NCc3ccco3)cc2)cc1OC | -7% | 0% | -7% | ? | 40µM* | -1%
Cc1ccc(OCCN2C(=O)c3ccccc3C2=O)c([N+](=O)[O-])c1 | -4% | 29% | -1% | -16% | -9%[59 µM] | -18%
CCc1ccc(NC(=O)Nc2cc(C(=O)NCC3CCCO3)ccc2N2CC3CC(C2)c2cccc(=O)n2C3)cc1 (centres undefined) | 10% | 5% | . | ? | ? | -15%
Cc1c(O)cc2n(c1=O)-c1ccccc1C2(C)C | 15% | 41% | -2% | -6% | -3%[59 µM] | 3%
Cc1c(C(=O)OCC[N+]2(C)CCCCC2)oc2ccccc12 | -17% | -22% | 4% | -8% | 28µM* | -21%
CCC(C)(C)n1nnnc1C(c1ccc(C)cc1)N1CCSCC1 (centres undefined) | 2% | -3% | -2% | -26% | -9%[59 µM] | -5%
CCOC(=O)CNC(=O)CSc1nnc(-c2ccco2)n1N | -3% | 31% | -6% | -17% | -5% | 3%
CCc1ccc2oc(C(=O)N(Cc3ccc(N(C)C)cc3)Cc3ccco3)c(C)c2c1 | . | ? | . | 18µM* | 10µM* | 8.9µM*
Cc1ccc(NC(=O)c2sc(N)nc2C)cc1 | 0% | 38% | . | -13% | 19% | -4%
Cc1cc2ncn(/N=C/c3cc(Br)ccc3O)c2cc1C | 16% | . | -4% | . | 5%[59 µM] | -28%
